High-throughput results (PubChem)
The full list was thinned out, with hits kept by preference.
Pf Dd2 growth: Plasmodium falciparum Dd2 growth inhibition; Potency, µM (titrated, usually from 28.9 µM), hits mostly inhibitors; 4.3% of 120,000 active; P. falciparum Dd2 growth, SYBR Green, 72 h; AID 1347417; active = well fitted inhibition curve with a large enough effect; also: nearly all actives have a fitted effect of over 65% in size
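Infected erythrocytes (Dd2, 0.3% parasitemia, 2.5% hematocrit final) are added to compound in RPMI-1640/Albumax II medium, grown 72 h at 37C in low oxygen, then lysed with saponin/Triton-X containing SYBR Green and read by fluorescence.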
Each line names hits and unclear results; the compound was inactive in the other large screens.

CCOC(=O)C1(Cc2ccccc2C(F)(F)F)CCN(C(C)Cc2cccc(C)n2)CC1 (stereo not given)	Pf Dd2 growth 12.6µM
O=C(NCc1ccccc1)[C@@H]1Cc2nc[nH]c2CN1Cc1ccc(Cl)cc1	none
Cn1ccc2c(C(=O)NCc3cccnc3)nc(-c3ccc(CO)cc3)cc21	none
CCOc1ccc(Cn2nnc(C(=O)Nc3ccc(Cl)cc3)c2N)cc1	none
COCC(=O)N[C@H]1CC[C@]2(C)CCC([C@H](C)C(=O)NCc3ccc(OC)c(OC)c3)[C@H](O)[C@H]2[C@@H]1C (stereo not given in full)	none
O=C1NC(=NC2CCCCC2)C2(CCN(Cc3ccccc3)CC2)N1c1cc(F)cc(F)c1	none
COc1ccc(C2(C(=O)N3CCCC(c4nn(C)c(=O)n4C(C)C)C3)CC2)cc1 (stereo not given)	none
CC(=O)N[C@@H]1C=C[C@@H](c2c(C)nn(-c3ccc(C)c(Cl)c3)c2C)C1	none
CN1[C@@H](CCC(=O)NCc2ccco2)CNC(=O)[C@@H]2[C@H]1CCN2Cc1ccc(C(=O)O)cc1	none
COc1ccc(NC(=O)CCC2CCCN(C(=O)c3csc(C(C)=O)c3)C2)cc1Cl (stereo not given)	none
CC(=O)N1CCc2c(sc3c2c(=O)n(-c2cccc(Cl)c2)c(=O)n3Cc2ccc(F)cc2Cl)C1	Pf Dd2 growth 11.2µM
CN1[C@@H](CCC(=O)NCc2cccs2)CNC(=O)[C@@H]2[C@H]1CCN2C1CCOCC1	none
Cc1cccc(NC(=O)COc2ccc3oc4c(c3c2)CCCC4)c1	none
CN(C)CCC(=O)N1Cc2ccccc2CC2(CCCN2C)C1 (stereo not given)	none
O=C1N[C@@H]2CCN(S(=O)(=O)c3cccc(F)c3)[C@@H]2C(=O)N1c1ccc(F)cc1	none
Cc1ccc(NC(=O)N2CCC3(CC2)Oc2ccccc2C(=O)N3Cc2ccc(F)cc2)cc1	Pf Dd2 growth 11.2µM
COc1ccc(-c2[nH]nc3nc(-c4cc(OC)c(OC)c(OC)c4)cc(C(=O)O)c23)cc1	none
CCC1CCCCN1C(=O)CSc1nc(-c2ccc(OC)c(OC)c2)cc(C(F)(F)F)n1 (stereo not given)	none
O=C(Nc1ccc2oc(-c3ccccc3)nc2c1)C1CCN(c2cnn(Cc3ccccc3)c(=O)c2)C1 (stereo not given)	Pf Dd2 growth 2.5µM
Cc1ccccc1NC(=O)c1ccc(F)c(S(=O)(=O)N2CCN(c3ccccc3F)CC2)c1	none
COc1cc(CNc2ccc3[nH]c(=O)[nH]c3c2)cc(Cl)c1OCc1ccc(F)cc1	none
COc1ccc(N2CC(C(=O)N3CCC(C(=O)NCc4cccs4)C3)NC2=O)cc1 (stereo not given)	none
Cc1cc(C)cc(NC(=O)C2CCN(C(=O)c3nnn4cc(C)[nH]c(=O)c34)CC2)c1	none
COc1ccccc1-n1nc(-c2c(C)nc3scc(CC(=O)NCCC(C)C)n3c2=O)cc1C	none
CCc1ccccc1-n1nc(-c2c(C)nc3scc(CC(=O)NCc4ccco4)n3c2=O)cc1C	none
COc1ccc(NC(=O)Nc2ccc(C)n(CC(=O)Nc3ccc(C)c(C)c3)c2=O)cc1	none
O=C(N1CCN([S+](=O)([O-])Cc2ccccc2)CC1)N1CC2CC(C1)[C@H]1CCCC(=O)N1C2 (stereo not given in full)	none
O=C(N[C@H]1CCN2C(=O)c3cc(-c4ccc(Cl)cc4)ccc3NC(=O)[C@H]12)c1cccs1	none
CN(C)C(=O)N1CCC2(CC1)CN(C(=O)CCCN)Cc1ccccc1O2	none
Cc1cc2nc3n(c(=O)c2n1CC(=O)Nc1ccc(Br)cc1F)CCCCC3	none
Cc1nonc1CC(=O)N1CCCC(c2nnc(Cn3cccn3)n2C)C1 (stereo not given)	none
COc1cccc(N2C(=O)NC(=NC3CCCC3)C23CCN(Cc2cccn2C)C3)c1 (stereo not given)	Pf Dd2 growth 10µM
Cc1cc(C)cc(Oc2nc3c(C)cccn3c(=O)c2/C=C(\C#N)c2nc3ccccc3s2)c1	Pf Dd2 growth 0.891µM
CCOC(=O)N1CCc2c(sc3c2c(=O)n(CCc2ccccc2)c(=O)n3Cc2ccc(C)cc2C)C1	Pf Dd2 growth 2.5µM
O=C(c1ccccc1-c1nn[nH]n1)N1CCOCC(O)(CN2CCCC2)C1 (stereo not given)	none
OC(c1cccc(C(F)(F)F)c1)c1nc(Nc2cccc(Cl)c2)n[nH]1 (stereo not given)	Pf Dd2 growth 7.94µM
Cn1ccc(NC(=O)c2ccc3c(c2)NC(C)(COc2ccccc2)CO3)n1 (stereo not given)	none
CCOC(=O)Cn1cnc2onc(-c3ccc(F)cc3)c2c1=O	none
O=C(Nc1nnc(C2CC2)s1)C1CC(=O)N(c2n[nH]c3cc(Br)ccc23)C1 (stereo not given)	none
CNC(=O)[C@H]1CN(Cc2ccccc2)C[C@H]1C(=O)O	none
O=C(COc1ccc(Cl)cc1)N1CCC(Cc2nc(-c3ccccc3)no2)CC1	none
CCN(CC)c1cc(CCC(=O)N2CCN(c3ccc(Cl)cc3)CC2)ccn1	Pf Dd2 growth 8.9µM
COc1ccc(C(=O)N2CCN(C(=O)COc3ccccc3)CC2)cc1OC	none
COCCN(Cc1c(C)nn(C)c1C)CC1[C@H]2CNC[C@@H]12 (stereo not given in full)	none
Cc1cn2nc(C(=O)N3CCN(c4ccccc4F)CC3)cc2c(N2CCCC2)n1	none
COc1ccc(CN2CCc3oc(C)c(C(=O)N4CCOCC4)c3C2)cc1	none
CCCCCN1C(C(=O)c2ccccc2)=C(OC(=O)CC)c2ccccc2S1(=O)=O	Pf Dd2 growth 3.16µM
